Source: PubChem
The sample as a whole holds a higher share of hits than the screen did.
MITF inh: blocks MITF activity | TRPM1 promoter luciferase, luminescence, 24 h | actives 0.28% (n = 37,000) | inhibition, % (concentration not given with the values) | AID 2240; in the data active = inhibition above about 85%; inconclusive = no clear call, values can overlap the other calls; inactive = below about 68%;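 note: human melanocyte line stably carrying TRPM1 promoter luciferase reporter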
Shh pathway inh: blocks Sonic Hedgehog signaling; Shh-LIGHT2 Gli-luciferase reporter, 30 h; inhibition, % (no concentration beside the values); actives 2.1% (n = 22,000);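 active = mean inhibition across valid replicates above about 65%, limit read from the data; inconclusive = mean under the limit, yet half or more replicates past it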;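 note: pathway switched on by Shh-conditioned medium diluted 1 in 25 in low serum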
* = called active by the depositor.

How did Cc1noc(C)c1NC(=O)Nc1ccc2c(c1)C(=O)N([C@H](C)CO)C[C@@H](C)[C@@H](CN(C)Cc1ccc(Oc3ccccc3)cc1)O2 do in these assays?
MITF inh: 4; Shh pathway inh: 67*

How did COC(=O)c1ccc(NC(=O)C2Cc3ccccc3CN2S(=O)(=O)c2ccc(F)cc2)cc1 (stereo unspecified) do in these assays?
MITF inh: -6

What do the screens show for `COc1ccccc1CCNC(=O)c1ccoc1C`?
MITF inh: -49

How did O=C(Nc1ccc(NC(=O)c2ccccc2O)cc1)c1ccc(Cl)cc1 do in these assays?
MITF inh: -11; Shh pathway inh: 97*

What do the screens show for `Cc1ccc(Oc2ncccc2NC(=O)c2ccc(Cl)cc2Cl)c2c1CCC2`?
MITF inh: 11; Shh pathway inh: 4

What do the screens show for `COc1ccc(C[C@H](N)C(=O)N[C@H]2[C@@H](O)[C@H](n3cnc4c(N(C)C)ncnc43)O[C@@H]2CO)cc1`?
MITF inh: 102*; Shh pathway inh: 85*

Results for C[C@@H]1CN([C@H](C)CO)C(=O)Cc2cc(N(C)C)ccc2O[C@H]1CN(C)S(=O)(=O)c1cccs1 ?
MITF inh: -3; Shh pathway inh: -21

What do the screens show for `C[C@@H]1CCCCO[C@@H](CN(C)C(=O)Nc2ccc(C(F)(F)F)cc2)[C@@H](C)CN([C@H](C)CO)C(=O)c2cc(NS(=O)(=O)c3ccc(F)cc3)ccc2O1`?
MITF inh: 40; Shh pathway inh: 98*

How did C[C@@H]1O[C@@H](O[C@H]2[C@H](O)[C@@H](O)[C@H](OC[C@H]3O[C@@H](OC(=O)[C@]45CCC(C)(C)CC4C4=CCC6[C@@]7(C)CC[C@H](O)C(C)(C)C7CC[C@@]6(C)[C@]4(C)CC5)[C@H](O)[C@@H](O)[C@@H]3O)O[C@@H]2CO)[C@H](O)[C@H](O)[C@H]1O (stereo partly specified) do in these assays?
MITF inh: 45; Shh pathway inh: 76*

How did CC(C)(C)c1cc(O)c(C(C)(C)C)cc1O do in these assays?
MITF inh: 25; Shh pathway inh: 90*

Results for C[C@@H]1O[C@@H](O[C@H]2[C@H](O[C@H]3CC[C@@]4(C)C(CC[C@]5(C)C4CC=C4C6CC(C)(C)CC[C@]6(C(=O)O[C@@H]6O[C@H](CO[C@@H]7O[C@H](CO)[C@@H](O[C@@H]8O[C@@H](C)[C@H](O)[C@@H](O)[C@H]8O)[C@H](O)[C@H]7O)[C@@H](O)[C@H](O)[C@H]6O)CC[C@]45C)[C@]3(C)CO)OC[C@H](O)[C@@H]2O)[C@H](O)[C@H](O)[C@H]1O (stereo partly specified) ?
Shh pathway inh: -8

Results for COc1ccc(C(OC(=O)c2ccccc2)c2nccc3ccccc23)cc1 (stereo unspecified) ?
MITF inh: -14

What do the screens show for `C[C@H](CO)N1C[C@H](C)[C@H](CN(C)S(=O)(=O)c2ccc(F)cc2)Oc2c(NC(=O)Nc3ccc(F)cc3)cccc2C1=O`?
MITF inh: -15; Shh pathway inh: 101*

What do the screens show for `CS(=O)(=O)N(CC(=O)Nc1ccc(Cl)c(Cl)c1)c1ccc(Br)cc1`?
MITF inh: 116*

Results for C[C@H](CO)N1C[C@H](C)[C@@H](CN(C)S(=O)(=O)c2ccc(F)cc2)Oc2c(NC(=O)Nc3ccc(F)cc3)cccc2C1=O ?
MITF inh: 1; Shh pathway inh: 29

Results for C[C@@H]1CCCCO[C@H](CN(C)Cc2ccc3c(c2)OCO3)[C@@H](C)CN([C@H](C)CO)C(=O)c2cc(NC(=O)Nc3ccc4c(c3)OCO4)ccc2O1 ?
MITF inh: -4

What do the screens show for `Cc1cc(C)cc(N(C(C)C(=O)Nc2cccc(Cl)c2)S(C)(=O)=O)c1` (stereo unspecified)?
MITF inh: 31

What do the screens show for `COc1ccc(C(=O)N(CCCCN2C(=O)c3ccccc3C2=O)c2ccc(C)cc2)cc1`?
MITF inh: -22

Results for CNC(=S)N1N=C2c3ccccc3CCC2C1c1ccc(OC)cc1 (stereo unspecified) ?
MITF inh: 18

How did Cc1c(Br)sc2sc(-c3ccnc(SCC(=O)NC(C)C)n3)c(C)c12 do in these assays?
MITF inh: 19; Shh pathway inh: -16

Results for CCCCCC(=O)Cc1cc(O)c(O)c2c1C(=O)Oc1cc(O)c(C(=O)O)c(CCCCC)c1O2 ?
MITF inh: 29; Shh pathway inh: 75*

How did CC(O)(C(=O)Nc1ccc(S(=O)(=O)c2ccccc2)cc1)C(F)(F)F (stereo unspecified) do in these assays?
MITF inh: -5; Shh pathway inh: -69

Results for N#CC1=C(N)Nc2c(c(=O)oc3ccccc23)C1c1ccc(Br)cc1 (stereo unspecified) ?
MITF inh: 25; Shh pathway inh: 72*

Results for C=C1C(=O)O[C@H]2[C@H]1[C@@H](OC(=O)/C(C)=C\C)C(OC(C)=O)/C(C(=O)OC)=C\CC[C@@]1(C)O[C@H]21 (stereo partly specified) ?
MITF inh: 53; Shh pathway inh: -72

Results for N#CCC(=O)NCc1cccs1 ?
MITF inh: 15; Shh pathway inh: -14

What do the screens show for `CCn1c2ccccc2c2cc(CNCCc3ccc(Cl)cc3)ccc21`?
MITF inh: 31; Shh pathway inh: 17

Results for CNC(=O)c1cnc2cc(Cl)ccc2c1OC ?
MITF inh: 20

How did Cc1ccc(S(=O)(=O)N(C)C[C@@H]2Oc3c(NC(=O)Nc4ccc(F)cc4)cccc3C(=O)N([C@H](C)CO)C[C@@H]2C)cc1 do in these assays?
MITF inh: 55; Shh pathway inh: 117*

Results for CCN1/C(=C/C2=CC(=O)CC(C)(C)C2)Sc2ccccc21 ?
MITF inh: 49; Shh pathway inh: 82*

What do the screens show for `COc1cc(/C=C/C(=O)CC(=O)/C=C/c2ccc(O)c(OC)c2)ccc1O`?
MITF inh: 4; Shh pathway inh: 32

What do the screens show for `C=C1CCC2[C@](C)(CO)[C@H](O)CC[C@@]2(C)[C@@H]1C/C=C1/C(=O)OC[C@H]1O` (stereo partly specified)?
MITF inh: 28; Shh pathway inh: 93*

Results for CCOC(=O)c1cnc(N2CCOCC2)nc1N ?
MITF inh: -10; Shh pathway inh: -81

Results for CC(C)CC1NC(=O)C(CC(C)C)N(O[C@@H]2O[C@H](COC(=O)CCC(=O)O)[C@@H](O)[C@H](O)[C@H]2O)C1=O (stereo partly specified) ?
MITF inh: 50; Shh pathway inh: 74*

How did COc1ccc(NC(=O)Nc2cccc3c2O[C@@H](CN(C)S(=O)(=O)c2ccc(F)cc2)[C@@H](C)CN([C@H](C)CO)C3=O)cc1 do in these assays?
MITF inh: -7; Shh pathway inh: -31

What do the screens show for `COc1ccc(NC(=O)CSc2ccccn2)cc1Cl`?
MITF inh: -65

How did O=C(c1cccc2ccccc12)N1CCc2ccccc21 do in these assays?
MITF inh: 55; Shh pathway inh: 54

How did O=C1/C(=C/c2ccc(O)cc2)SC(=S)N1CCc1ccccc1 do in these assays?
MITF inh: 2

Results for COc1ccccc1OCC(=O)Nc1cccc(-c2nnc(-c3ccccc3)o2)c1 ?
MITF inh: -99

Results for COc1ccc(NC(=O)C2=C(C)NC(=S)NC2c2cccc([N+](=O)[O-])c2)c(OC)c1 (stereo unspecified) ?
MITF inh: -10

Results for C=CCC1OC(=O)CCNC(=O)C(C)N(C)C(=O)C(C(C)C)N(C)C(=O)C(C(C)CC)NC(=O)C2CCCN2C1=O (stereo unspecified) ?
MITF inh: -66; Shh pathway inh: 38

Results for CC(C)NC(=O)Nc1cccc2c1O[C@@H](CN(C)S(=O)(=O)c1ccc(F)cc1)[C@@H](C)CN([C@@H](C)CO)C2=O ?
MITF inh: -4; Shh pathway inh: 80*

Results for O=C(CC1(O)C(=O)Nc2ccc(Br)cc21)c1ccc(NS(=O)(=O)c2ccccc2)cc1 (stereo unspecified) ?
MITF inh: 14

What do the screens show for `CCc1nc2c(cnn2-c2ccccc2)c(=O)n1CCc1ccccc1`?
MITF inh: 13; Shh pathway inh: -13

What do the screens show for `C=CCOC(Cn1ccnc1)c1ccc(Cl)cc1Cl` (stereo unspecified)?
MITF inh: 21; Shh pathway inh: 36

Results for C=CC1(C)C=C2CCC3C(C)(C)C(O[C@@H]4O[C@@H](CO)[C@H](O)[C@H]4O)CCC3(C)C2CC1O[C@@H]1O[C@H](C)[C@H](O)[C@H](O)[C@H]1O (stereo partly specified) ?
MITF inh: 1; Shh pathway inh: -8
